Bioassay records as filed in PubChem BioAssay.
D3 antag: antagonists of human D3 dopamine receptor; P35462; D3R cells, DiscoveRx beta-arrestin luminescence, antagonist mode; hits give low values; max response, negative = inhibition, %; 360,000 tested, 2.5% active; in the data active = max response below about -50%; inconclusive = no clear call, values can overlap the other calls
Target sequence (P35462 whole entry, looked up): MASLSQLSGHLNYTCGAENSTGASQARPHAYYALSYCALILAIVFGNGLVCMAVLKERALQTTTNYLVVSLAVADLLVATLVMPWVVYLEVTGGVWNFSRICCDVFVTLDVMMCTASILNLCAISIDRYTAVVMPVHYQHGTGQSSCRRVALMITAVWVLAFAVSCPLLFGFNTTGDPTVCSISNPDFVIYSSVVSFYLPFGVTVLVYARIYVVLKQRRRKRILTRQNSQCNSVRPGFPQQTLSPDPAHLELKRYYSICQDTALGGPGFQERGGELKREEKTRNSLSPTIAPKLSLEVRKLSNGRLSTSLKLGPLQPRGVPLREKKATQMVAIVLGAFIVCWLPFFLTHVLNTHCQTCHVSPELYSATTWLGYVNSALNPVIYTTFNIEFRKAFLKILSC
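Cells expressing the human receptor were seeded at 1500 cells/well, incubated overnight at 37 degrees C in 5% CO2, then exposed to library compounds with dopamine controls for 90 minutes at 37 degrees C before luminescent detection.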
GLP1R ag: activates the human GLP-1 receptor | HEK293 GLP-1R CRE-luciferase, luminescence, 4-6 h; cells express a hypersensitive GLP-1R form | P43220 | Potency, µM (titrated, usually from 45.6 µM), hits mostly activators | 380,000 tested, 0.007% active
GLP1R inv ag: acts as inverse agonist at human GLP-1 receptor; P43220; HEK293 GLP-1R CRE-luciferase, luminescence, 24 h; GLP-1R form is constitutively active; Potency, µM (series often up to 38.3 µM), most hits filed as inhibitors; 410,000 tested, 1.6% active; also: nearly all actives have a fitted effect of over 55% in size
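Luminescence readout: a drop in cAMP-driven luciferase signal flags inverse agonism at a constitutively active GLP-1R stably expressed in HEK293. Compound exposure lasted 24 hr at 37 deg C, 5% CO2.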
DRD3 agonist: D3 dopamine receptor (human) agonism | P35462 | D3R DiscoveRx beta-arrestin cells, luminescence, 90 min | max activation, % | 410,000 tested, 0.58% active | AID 652048; in the data active = max activation above about 30%
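Cells at 1500/well, incubated overnight, then treated with pinned compounds (dopamine as control) for 90 min at 37 degrees C. DiscoveRx reagent added for 30 - 60 minutes at room temperature; luminescence read.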
Large screens that a line does not name were inactive. Compounds with a hit are over-represented: about 4.3% of the library has one in this group of screens. Unless noted, calls follow the shape of the dose curve; as a rule, active = well fitted curve in the direction sought with a large enough effect; inconclusive = small, poorly fitted or top-dose-only effect, or another doubt; inactive = no such curve, though single readings can be large; an effect the other way counts as inactive or inconclusive.

COc1ccc(N2CCN(C(=O)c3cc4c(=O)n(Cc5cccs5)ccc4nc3C)CC2)cc1	none (no result: D3 antag, GLP1R ag)
CCNC(=O)C1(C)CCCN(Cc2csc(-c3ccc(Cl)cc3)n2)C1 (configuration not stated)	none
O=C1Nc2ccc(Br)cc2/C1=C/C1CC=CCC1 (configuration not stated)	GLP1R inv ag 4.5µM
Cc1nc(N2CCN(Cc3ccccc3)CC2)nc2c1C(=O)CCC2	none
Brc1ccccc1OCCCN1CCCC1	D3 antag inconclusive
COc1cccc(C(c2nnnn2C2CCCCC2)N2CCN(C/C=C/c3ccccc3)CC2)c1OC (configuration not stated)	D3 antag -118, GLP1R inv ag inconclusive
CC1CCCN(C(=O)COC(=O)Cn2cnc3ccccc32)C1 (configuration not stated)	none
CCS(=O)(=O)N1CC(=O)N(c2cccc(C)c2C)C(C)(C(=O)NC2CCCCCC2)C1 (configuration not stated)	none (no result: D3 antag, GLP1R ag)
CCC(c1nnnn1-c1c(C)cccc1C)N1CCN(c2cccc(C(F)(F)F)n2)CC1 (configuration not stated)	D3 antag -67.9
Cc1nnc(NC(=O)c2ccc3ccccc3c2)o1	D3 antag inconclusive, GLP1R inv ag 11µM
NC(=S)N/N=C1\CC(c2ccc3c(c2)OCCCO3)Oc2ccc(F)cc21 (configuration not stated)	GLP1R inv ag 13µM
Cc1cc(=O)[nH]c(N/N=C/c2cn(CCC#N)nc2-c2ccccc2)n1	none
COc1ccc(-n2nnnc2C(CCSC)N2CCN(C/C=C/c3ccccc3)CC2)cc1 (configuration not stated)	D3 antag -126.9
O=C(CSc1ccccn1)Nc1ccc2[nH]c(=O)[nH]c2c1	none
Cc1c(N2C(=O)CS/C2=N\N=C\c2ccccc2O)c(=O)n(-c2ccccc2)n1C	DRD3 agonist 39
Cc1cc(C)cc(S(=O)(=O)Nc2cccc(-c3ccc(N4CCOCC4)nn3)c2)c1	none (no result: D3 antag, GLP1R ag)
Cc1ccccc1OCCNc1cc(N2CCN(CCO)CC2)ccc1[N+](=O)[O-]	D3 antag -64.4, GLP1R inv ag inconclusive
CN(C)c1ccc(CNC(=O)C2CCN(c3nnc(-n4cccc4)s3)CC2)cc1	none (no result: D3 antag)
Cc1ccc(S(=O)(=O)N2C[C@H]3N(C(=O)OC(C)C)N(C(=O)OC(C)C)C[C@H](OC(=O)NCC4CCCCC4)[C@@]3(O)C2)cc1	GLP1R inv ag 4.5µM
CC(=NNC(=S)N1CCCC1)c1ccccn1	none
C(=N\Nc1ccc2ccccc2n1)/c1ccc2c(c1)OCCO2	none
COc1ccc2[nH]c(=O)c(C(c3nnnn3C3CCCC3)N3CCN(Cc4ccc5c(c4)OCO5)CC3)cc2c1 (configuration not stated)	D3 antag -54
COC(=O)c1c(SC)nc2ccccc2c1OCc1ccc(Br)cc1	GLP1R inv ag inconclusive (no result: D3 antag)
COc1cc(C)c(/C=C(\C#N)C(=O)Nc2ccc(C)cc2)cc1C(C)C	D3 antag inconclusive
O=C(Nc1ccc(S(=O)(=O)N2CCOCC2)cc1)c1ccc(CN2CCc3ccccc3C2)cc1	D3 antag -54.2, GLP1R inv ag inconclusive
COc1ccc(S(=O)(=O)N2CC3CCCN3c3cc(C(F)(F)F)ccc32)cc1 (configuration not stated)	GLP1R inv ag 10µM
Cc1cccc(CN2CCc3c([nH]c4ccccc34)C2CC(C)C)n1 (configuration not stated)	GLP1R inv ag 11µM
COc1ccc(-c2csc(N(CCCN(C)C)C(=O)c3ccccc3Cl)n2)cc1	D3 antag -71, GLP1R inv ag inconclusive
Cc1nn(Cc2c(F)c(F)c(F)c(F)c2F)c(C)c1NC(=O)c1c(-c2ccccc2)nn(-c2ccccc2)c1C	none
O=C(Nc1ccc(OCC(F)(F)C(F)F)c(C(F)(F)F)c1)c1ccc(Cl)cc1	GLP1R inv ag 3.55µM
O=C(Cn1c(=O)nc(-c2ccccc2)c2ccccc21)N1CCN(c2ccc(F)cc2)CC1	none (no result: D3 antag, GLP1R ag)
Cc1cccc(OCCNc2cc(N3CCN(CCO)CC3)ccc2[N+](=O)[O-])c1	D3 antag -57.7, GLP1R inv ag inconclusive
CCn1ccc(C(=O)Nc2ccccc2Cl)n1	D3 antag -96
N/C(Cc1ccccc1Sc1ccccc1)=N\O	none
CSCCCN1CCC(n2nccc2NC(=O)CCCc2ccccc2)CC1	D3 antag -50.5
COC(=O)c1c(SC)nc2ccccc2c1OCc1ccccc1C	GLP1R inv ag inconclusive, DRD3 agonist 31.8 (no result: D3 antag, GLP1R ag)
COc1ccc(NC(=O)NCCCN2CCC(Cc3ccccc3)CC2)cc1	D3 antag inconclusive, GLP1R inv ag inconclusive
CCN(CC)c1nc(N)c2c(N)n(-c3ccccc3C)c(=S)c(C#N)c2c1C#N	D3 antag -82.3, GLP1R inv ag inconclusive
O=C(Nc1cccnc1)c1cccc(S(=O)(=O)Nc2cccc(Cl)c2)c1	none
Cc1ccc(-c2noc(CCC(=O)NCCN3CCc4ccccc4C3)n2)cc1	D3 antag -76, GLP1R inv ag inconclusive
OC[C@@H]1CCCN1Cc1cn(-c2ccccc2)nc1-c1ccc2c(c1)OCO2	GLP1R inv ag inconclusive
CCC(=O)c1ccc(OCC(O)CN2CCOCC2)cc1 (configuration not stated)	none
COc1ccc(-n2nc3ccc(NC(=O)c4cc5ccccc5o4)cc3n2)cc1Cl	none (no result: D3 antag, GLP1R ag)
COc1ccc(-c2noc(-c3ccc(NCCc4ccccc4)c([N+](=O)[O-])c3)n2)cc1OC	none (no result: D3 antag, GLP1R ag)
CCC(=S)/C=C1\Sc2ccccc2N1CCCS(=O)(=O)O	D3 antag -63
Fc1ccc(-c2nc3c(Cl)cc(C(F)(F)F)cn3c2Cc2ccsc2)cc1	none
CCC(C(=O)Nc1ccccc1-c1ccccc1)c1ccccc1 (configuration not stated)	GLP1R inv ag 7.9µM
COCCN1C(=O)C(CC(=O)Nc2ccc(C(=O)O)cc2)SC1=Nc1ccccc1 (configuration not stated)	none
CCCC(=O)Nc1cccc(-c2cn3c(C)csc3n2)c1	none (no result: D3 antag, GLP1R ag)
Cc1ccc(Cl)cc1N1CCN(C(=O)CCS(=O)(=O)c2cc(Br)cc3c2N(C(=O)C2CC2)CC3)CC1	none (no result: D3 antag, GLP1R ag)
O=C(Nc1ccccc1Oc1cccnc1)C1CCCN(C/C=C/c2ccccc2)C1 (configuration not stated)	D3 antag -60, GLP1R inv ag inconclusive
Cc1ccsc1/C=N\NC(=O)c1n[nH]c2c1CCC2	GLP1R inv ag 2.8µM
C=CCN(c1ccccc1)S(=O)(=O)c1ccc2c(c1)NC(=O)C(C)S2 (configuration not stated)	GLP1R inv ag 7.1µM
O=[N+]([O-])c1ccccc1OCCCNCc1ccccc1	D3 antag -63
CC(/C=N/NC(=O)c1cc(C(C)(C)C)[nH]n1)=C\c1ccccc1	D3 antag -54, GLP1R inv ag inconclusive
Cc1ccccc1OCCSc1nc2ccc(NC(=O)c3ccccc3)cc2s1	GLP1R inv ag 2.82µM (no result: D3 antag, GLP1R ag)
COc1ccc(CN2CCN(C(=O)c3ccco3)CC2)cc1OC	DRD3 agonist 45
CC(=O)c1ccc(N2CCN(C(=O)CS(=O)(=O)c3cccc4nsnc34)CC2)cc1	none (no result: D3 antag)
